Test results: PubChem BioAssay (NCI)
This is part of a sample that, as a whole, favours compounds with a hit. Of some 83,000 tested, about 20% had one in any assay.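 Single-concentration screen, 48 h exposure, 96-well plates. Endpoint: percent growth. Below 10 = active.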 Unmarked numbers belong to inactive results. The source made the active and inactive calls.

Tests used:
Assay in all cases: NCI-60 one-dose screen, 48 h (100 = growth as untreated, 0 = no growth, -100 = all killed)
Details in all cases: 10 µM unless noted
[1] = tested on: NCI-H226 lung
[2] = tested on: NCI-H322M lung
[3] = tested on: HOP-62 NSCLC
[4] = tested on: NCI-H460 lung
[5] = tested on: HOP-92 NSCLC
[6] = tested on: NCI-H522 lung
[7] = tested on: A549/ATCC NSCLC
[8] = tested on: 786-0 renal
[9] = tested on: COLO 205 colon
[10] = tested on: DU-145 prostate
[11] = tested on: K-562 leukemia
[12] = tested on: MALME-3M melanoma
[13] = tested on: MDA-MB-231 breast
[14] = tested on: RXF 393 renal
[15] = tested on: SF-268 CNS
[16] = tested on: SF-295 CNS
[17] = tested on: SF-539 CNS
[18] = tested on: UACC-257 melanoma
[19] = tested on: M14 melanoma
[20] = tested on: HCT-15 colon

Structure (SMILES) | growth [1] | growth [2] | growth [3] | growth [4] | growth [5] | growth [6] | growth [7] | growth [8] | growth [9] | growth [10] | growth [11] | growth [12] | growth [13] | growth [14] | growth [15] | growth [16] | growth [17] | growth [18] | growth [19] | growth [20]
Clc1ccc2oc3c(NCCCN4CCOCC4)c4ccccc4nc3c2c1 | 16.4% | 21.6% | 43.5% | 6.4% (active) | 33% | 28.2% | 25.1% | 20% | 13.2% | 16.8% | 1.61% (active) | 24.1% | 25.2% | 13.9% | 38.1% | 17.4% | 19.9% | 50.5% | 31.8% | 3.77% (active)
Cn1ccnc1C(=O)/C=C/c1ccc(NC(=O)Nc2ccc(F)cc2)cc1 | 63.3% | 49.5% | 31% | 7.07% (active) | 78.2% | 14.7% | 36.4% | 27.3% | 49.5% | 35.1% | 9.78% (active) | 69% | 28.8% | 19.4% | 55.6% | 23.3% | -15.6% (active) | 85.6% | 45.1% | 21%
O=C(CSc1nnc(-c2ccc3nc(-c4ccc(Cl)cc4)[nH]c3c2)o1)Nc1ccc(C(=O)/C=C/c2ccc(Cl)cc2)cc1 | 86% | 95.4% | 97.9% | 102% | 94.2% | 88.4% | 95.5% | 92.6% | 118% | 111% | 81.4% | 102% | 90.6% | 104% | 99.9% | 93% | 84.3% | 107% | 102% | 89.8%
C[C@@H]1CN(c2ccc3ncc(C#Cc4cncc(C(=O)Nc5ccc(CN6CCN(C)CC6)c(C(F)(F)F)c5)c4)n3n2)C[C@H](C)O1 | -48.8% (active) | -19.4% (active) | -30.1% (active) | -77.7% (active) | -44.4% (active) | -78.8% (active) | -82.5% (active) | -74.8% (active) | -76.8% (active) | -97.5% (active) | -11.8% (active) | -68.9% (active) | -24.9% (active) | -92.1% (active) | -60.3% (active) | 0.595% (active) | -96.1% (active) | -19.1% (active) | -76.3% (active) | -17.2% (active)
COc1cc2cc(Oc3ccc(NC(=O)c4cccc(C(F)(F)F)c4)cc3)c(C)nc2cc1OCCN1CCCCC1 | 103% | 69.2% | 98.1% | -69.4% (active) | 43.7% | 68.9% | 19.2% | 55.4% | -94.8% (active) | 59.4% | -48.2% (active) | -86.1% (active) | -100% (active) | -16% (active) | 81.5% | 7.09% (active) | -68.8% (active) | -87.3% (active) | -86.7% (active) | -88.8% (active)
C=CCn1c(SCC(=O)c2ccccc2)nnc1-c1c[nH]c2ccccc12 | 87.8% | 102% | 92.5% | 107% | 81.3% | 97.8% | 100% | 101% | 122% | 109% | 92.6% | 86.6% | 88.8% | 102% | 102% | 96.2% | 97.3% | 97.9% | 97.7% | 96%
C#C[C@]1(O)CC[C@H]2[C@@H]3CC=C4c5sc(Nc6ccc(Cl)cn6)nc5CC[C@]4(C)[C@H]3CC[C@@]21C | 77.1% | 82.3% | 34.8% | 28.3% | 59.5% | 67.7% | 50.3% | -78.8% (active) | 88.8% | 63.4% | 9.48% (active) | 58.3% | 27.2% | -53.2% (active) | 43.7% | -63% (active) | -30.8% (active) | -45.2% (active) | 50.7% | 39.7%
O=C(CSc1nccc(=O)[nH]1)Nc1ccc(-c2nc3ccccc3[nH]2)cc1 | 105% | 98.2% | 94.3% | 110% | 103% | 104% | 110% | 101% | 113% | 106% | 105% | 101% | 102% | 128% | 115% | 115% | 98.9% | 108% | 110% | 108%
COc1ccc2[nH]cc(-c3cc(N)n4nc(-c5c[nH]c6ccc(OC)cc56)cc4n3)c2c1 | 36.8% | 25.4% | 76.2% | -84.6% (active) | 79.1% | 53.9% | -5.78% (active) | -86.4% (active) | -54.3% (active) | -10.5% (active) | -35.5% (active) | -68.4% (active) | -12.6% (active) | -50.6% (active) | -30% (active) | 25.2% | -89.7% (active) | -21.8% (active) | -78.3% (active) | 1.36% (active)
O=C(CN1C(=O)/C(=C/c2ccccc2)SC1=S)N1CCOCC1 | 105% | 91.9% | 97% | 105% | 102% | 68.2% | 97.4% | 92.3% | 116% | 103% | 77.4% | 83.6% | 95.2% | 105% | 102% | 103% | 95.8% | 95.8% | 88.5% | 88.2%
CN(C)CCCNc1c2ccc(Cl)cc2nc2c1oc1ccc(Cl)cc12 | 25.7% | 2.57% (active) | 47.7% | -31.2% (active) | 21.8% | 16.7% | -38.4% (active) | -85.3% (active) | 34.2% | -48.8% (active) | -6.56% (active) | 49.4% | -60.9% (active) | -80.8% (active) | 43.8% | -66.9% (active) | -85.8% (active) | 94.5% | -75.6% (active) | -42.4% (active)
Cc1cccc2sc(/N=C(\N)C(Br)Br)nc12 | 42.8% | 48.8% | 67% | 1.4% (active) | 47.6% | -76% (active) | 37.4% | 31.6% | 27% | 4.67% (active) | 4.43% (active) | -53.6% (active) | 6.18% (active) | -22.5% (active) | 72.4% | 29% | 8.75% (active) | 67.8% | 32.6% | -36.5% (active)
COc1cc(-c2nc3ccc(-c4nnc(SCC(=O)Nc5ccc(C(C)=O)cc5)o4)cc3[nH]2)cc(OC)c1OC | 105% | 99.5% | 98.7% | 103% | 92.5% | 99.5% | 99.9% | 106% | 110% | 115% | 108% | 97.7% | 96% | 116% | 111% | 101% | 97.6% | 105% | 105% | 103%
COc1ccc(NC(=O)c2sc3nc(-c4cnccn4)cc(-c4cccs4)c3c2N)cc1 | 35.5% | 82.3% | 84.4% | 55.3% | 57.7% | 78.2% | 72.5% | 62.7% | – | 88.9% | 54.5% | 86.5% | 79.7% | 31.7% | 81% | 84% | -14.2% (active) | 85.1% | 81.2% | 66.5%
Cn1cc(-c2cc(N)n3nc(-c4cn(C)c5ccc(Cl)cc45)cc3n2)c2cc(Cl)ccc21 | 111% | 85.7% | 102% | 71.4% | 95.3% | 100% | 87.9% | 99.4% | – | 71.4% | 26.5% | 100% | 71.1% | 121% | 78.8% | 95.4% | 94.2% | 108% | 53.4% | 32.8%
